# About 8,800 targets were measured; listed, in parts, are those with a hit and a random draw of the rest. About 0.5% of all pairs of compound and target were hits. Values without a mark were called inactive.
# Columns and labels:
# Assay in all cases: log2 fold change, soluble protein after heating vs DMSO (PISA); higher = thermal stabilisation; K562 lysate, 10 uM; active = over 0.2 and 3.5 SD of the protein, either way, in both replicates (recomputed)
# [1] = compound: C1=CC=C(C=C1)[C@H](COC2=CC3=C(C=C2)NC(=O)N3)NC(=O)C4=CC=CN(C4=O)CC5=CC(=C(C=C5)F)F
# Method in brief: (§1)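 Following dounce homogenisation of K562 pellets in PBS pH 7.4 with 1 mM MgCl2, crude extract at 1 mg/mL protein was incubated for 30 min with 10 μM compound. Aliquots were then heated for 3 min over 48°C-58°C and pooled, NP-40 was added to 0.5% at 4°C, and soluble protein was recovered as the supernatant at 21,000xg for 90 min. Channel-sum-equalised TMTpro 16plex LC-MS/MS quantified this protein. Each value, from duplicates, is a log-two fold change in thermal stability relative to solvent controls.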
# [2] = compound: CC1=C(SC2=C1C(=N[C@H](C3=NN=C(N32)C)CC(=O)N)C4=CC=C(C=C4)Cl)C
# Method in brief: as §1
# [3] = compound: CC1=C2C(=CC=C1)N=C(N(C2=O)C3=CC=CC=C3C)CN4C=NC5=C(N=CN=C54)N
# Method in brief: as §1
# [4] = compound: Cc1sc2c(c1C)C(c1ccc(Cl)cc1)=N[C@@H](CC(=O)OC(C)(C)C)c1nnc(C)n1-2
# Method in brief: as §1
# [5] = compound: c1ccc([C@@H]2C[C@H]2NC2CCNCC2)cc1
# Method in brief: as §1
# UniProt Q5XPI4, sequence (Q5XPI4 whole entry, looked up): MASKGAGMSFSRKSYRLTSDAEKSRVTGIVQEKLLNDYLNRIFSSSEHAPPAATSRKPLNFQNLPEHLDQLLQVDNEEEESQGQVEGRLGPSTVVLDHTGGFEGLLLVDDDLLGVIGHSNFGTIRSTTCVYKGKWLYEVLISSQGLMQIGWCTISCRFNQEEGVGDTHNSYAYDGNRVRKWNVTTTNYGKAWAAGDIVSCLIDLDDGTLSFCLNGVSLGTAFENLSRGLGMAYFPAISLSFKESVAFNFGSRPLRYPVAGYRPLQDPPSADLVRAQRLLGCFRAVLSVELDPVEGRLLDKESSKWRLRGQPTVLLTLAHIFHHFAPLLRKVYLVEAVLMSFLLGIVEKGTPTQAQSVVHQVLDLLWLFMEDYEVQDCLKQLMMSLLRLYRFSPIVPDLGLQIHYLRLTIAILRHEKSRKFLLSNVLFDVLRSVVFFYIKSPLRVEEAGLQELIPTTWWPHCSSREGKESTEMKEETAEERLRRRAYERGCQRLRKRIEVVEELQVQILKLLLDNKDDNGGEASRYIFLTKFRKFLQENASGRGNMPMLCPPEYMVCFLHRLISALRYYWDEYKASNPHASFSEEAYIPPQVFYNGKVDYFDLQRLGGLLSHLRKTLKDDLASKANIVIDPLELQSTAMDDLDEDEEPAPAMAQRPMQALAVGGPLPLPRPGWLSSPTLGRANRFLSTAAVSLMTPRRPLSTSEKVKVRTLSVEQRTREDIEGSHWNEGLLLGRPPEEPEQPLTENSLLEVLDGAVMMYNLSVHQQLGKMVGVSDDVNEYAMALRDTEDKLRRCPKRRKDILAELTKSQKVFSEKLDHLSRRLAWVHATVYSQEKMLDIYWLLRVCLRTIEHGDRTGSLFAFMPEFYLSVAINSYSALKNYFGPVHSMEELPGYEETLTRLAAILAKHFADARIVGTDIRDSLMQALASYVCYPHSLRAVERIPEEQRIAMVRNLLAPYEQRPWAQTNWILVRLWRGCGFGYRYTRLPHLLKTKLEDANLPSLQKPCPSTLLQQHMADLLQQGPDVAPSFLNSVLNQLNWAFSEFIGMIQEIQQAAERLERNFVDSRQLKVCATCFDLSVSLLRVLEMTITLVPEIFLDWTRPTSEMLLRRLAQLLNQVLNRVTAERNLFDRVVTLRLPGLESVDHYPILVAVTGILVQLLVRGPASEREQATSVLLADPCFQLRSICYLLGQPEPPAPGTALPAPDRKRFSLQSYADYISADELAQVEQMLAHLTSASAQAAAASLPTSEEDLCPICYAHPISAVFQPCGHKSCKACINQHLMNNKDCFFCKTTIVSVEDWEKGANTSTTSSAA
# UniProt P53805, sequence (P53805 whole entry, looked up): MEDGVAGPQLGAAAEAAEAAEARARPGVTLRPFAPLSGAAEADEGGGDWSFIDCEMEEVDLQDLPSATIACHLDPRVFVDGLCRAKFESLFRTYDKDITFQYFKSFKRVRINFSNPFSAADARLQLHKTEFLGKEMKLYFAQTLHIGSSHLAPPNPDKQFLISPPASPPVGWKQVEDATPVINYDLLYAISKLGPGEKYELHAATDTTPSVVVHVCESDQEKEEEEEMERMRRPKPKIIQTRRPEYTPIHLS
# UniProt Q86X10, sequence (Q86X10 whole entry, looked up): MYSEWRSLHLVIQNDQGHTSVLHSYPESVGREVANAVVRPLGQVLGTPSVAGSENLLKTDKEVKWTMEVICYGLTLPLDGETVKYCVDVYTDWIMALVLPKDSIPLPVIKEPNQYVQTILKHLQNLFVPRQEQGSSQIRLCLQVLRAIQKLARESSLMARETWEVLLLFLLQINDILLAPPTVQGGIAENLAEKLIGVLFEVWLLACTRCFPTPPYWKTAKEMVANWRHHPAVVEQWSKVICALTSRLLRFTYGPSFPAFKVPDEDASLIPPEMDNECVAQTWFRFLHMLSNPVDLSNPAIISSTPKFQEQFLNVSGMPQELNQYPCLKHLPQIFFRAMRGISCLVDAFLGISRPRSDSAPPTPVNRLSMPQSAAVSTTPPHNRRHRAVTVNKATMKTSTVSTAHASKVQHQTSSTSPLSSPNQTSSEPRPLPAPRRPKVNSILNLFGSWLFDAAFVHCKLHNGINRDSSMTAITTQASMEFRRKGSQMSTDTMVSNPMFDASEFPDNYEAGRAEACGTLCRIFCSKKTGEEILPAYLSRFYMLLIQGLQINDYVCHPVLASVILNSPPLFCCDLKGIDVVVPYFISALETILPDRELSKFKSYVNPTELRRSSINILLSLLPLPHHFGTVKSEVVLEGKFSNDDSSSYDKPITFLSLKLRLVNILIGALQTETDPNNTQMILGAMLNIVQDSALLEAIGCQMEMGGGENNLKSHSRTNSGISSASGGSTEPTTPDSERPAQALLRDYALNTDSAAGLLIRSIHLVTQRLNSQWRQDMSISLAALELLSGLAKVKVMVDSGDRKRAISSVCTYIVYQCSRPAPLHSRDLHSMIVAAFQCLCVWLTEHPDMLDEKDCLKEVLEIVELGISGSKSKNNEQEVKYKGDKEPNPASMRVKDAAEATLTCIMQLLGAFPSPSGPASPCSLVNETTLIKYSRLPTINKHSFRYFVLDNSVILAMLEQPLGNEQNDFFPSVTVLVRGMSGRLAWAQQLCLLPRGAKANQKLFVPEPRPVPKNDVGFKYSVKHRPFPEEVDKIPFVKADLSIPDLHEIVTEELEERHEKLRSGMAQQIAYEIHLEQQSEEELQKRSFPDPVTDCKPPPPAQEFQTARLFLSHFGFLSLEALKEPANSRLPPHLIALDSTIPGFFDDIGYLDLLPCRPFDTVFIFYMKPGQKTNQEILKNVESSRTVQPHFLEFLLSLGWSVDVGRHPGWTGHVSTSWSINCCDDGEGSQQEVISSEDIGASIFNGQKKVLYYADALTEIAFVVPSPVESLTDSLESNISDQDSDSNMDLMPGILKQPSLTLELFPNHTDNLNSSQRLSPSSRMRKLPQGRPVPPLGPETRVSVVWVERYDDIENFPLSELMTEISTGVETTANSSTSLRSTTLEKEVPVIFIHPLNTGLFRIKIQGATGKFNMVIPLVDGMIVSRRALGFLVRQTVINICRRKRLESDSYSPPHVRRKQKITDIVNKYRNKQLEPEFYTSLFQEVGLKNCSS
# UniProt Q8WZA2, sequence (Q8WZA2 whole entry, looked up): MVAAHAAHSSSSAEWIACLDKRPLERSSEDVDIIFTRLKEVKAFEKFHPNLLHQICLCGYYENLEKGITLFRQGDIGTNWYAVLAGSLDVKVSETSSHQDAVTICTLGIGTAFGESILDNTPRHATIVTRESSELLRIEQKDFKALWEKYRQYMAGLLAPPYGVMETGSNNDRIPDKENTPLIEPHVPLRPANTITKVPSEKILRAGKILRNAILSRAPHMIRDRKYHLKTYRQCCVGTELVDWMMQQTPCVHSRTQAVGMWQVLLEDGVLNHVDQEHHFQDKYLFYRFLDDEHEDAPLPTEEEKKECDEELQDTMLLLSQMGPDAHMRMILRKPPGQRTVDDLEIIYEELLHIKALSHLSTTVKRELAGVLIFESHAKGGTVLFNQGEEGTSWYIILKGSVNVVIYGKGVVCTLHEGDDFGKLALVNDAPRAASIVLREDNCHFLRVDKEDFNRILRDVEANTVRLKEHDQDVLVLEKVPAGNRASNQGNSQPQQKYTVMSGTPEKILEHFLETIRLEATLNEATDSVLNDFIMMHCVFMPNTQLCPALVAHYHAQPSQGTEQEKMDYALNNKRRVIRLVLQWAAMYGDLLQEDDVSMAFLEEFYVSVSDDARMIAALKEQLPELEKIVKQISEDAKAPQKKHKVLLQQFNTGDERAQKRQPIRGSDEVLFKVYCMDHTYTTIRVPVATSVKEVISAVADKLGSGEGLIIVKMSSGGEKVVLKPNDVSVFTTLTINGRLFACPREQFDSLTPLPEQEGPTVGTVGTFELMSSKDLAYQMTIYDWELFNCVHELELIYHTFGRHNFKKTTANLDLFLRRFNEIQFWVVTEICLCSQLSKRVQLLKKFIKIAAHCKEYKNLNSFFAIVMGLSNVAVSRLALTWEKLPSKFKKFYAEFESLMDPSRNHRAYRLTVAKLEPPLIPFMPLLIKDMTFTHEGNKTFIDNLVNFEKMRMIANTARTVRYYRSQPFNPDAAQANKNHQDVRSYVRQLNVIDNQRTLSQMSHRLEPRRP
# UniProt O43502, sequence (O43502 whole entry, looked up): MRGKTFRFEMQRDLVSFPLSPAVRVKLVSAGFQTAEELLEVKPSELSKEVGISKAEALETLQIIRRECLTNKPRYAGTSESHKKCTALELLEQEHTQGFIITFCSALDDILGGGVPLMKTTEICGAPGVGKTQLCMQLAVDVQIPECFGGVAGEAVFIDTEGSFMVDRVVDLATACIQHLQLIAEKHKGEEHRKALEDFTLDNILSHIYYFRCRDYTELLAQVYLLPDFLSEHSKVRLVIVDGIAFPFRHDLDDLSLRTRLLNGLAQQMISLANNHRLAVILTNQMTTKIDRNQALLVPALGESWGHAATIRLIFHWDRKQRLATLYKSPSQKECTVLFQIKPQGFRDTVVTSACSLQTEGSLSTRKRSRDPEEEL
# UniProt Q92930, sequence (Q92930 whole entry, looked up): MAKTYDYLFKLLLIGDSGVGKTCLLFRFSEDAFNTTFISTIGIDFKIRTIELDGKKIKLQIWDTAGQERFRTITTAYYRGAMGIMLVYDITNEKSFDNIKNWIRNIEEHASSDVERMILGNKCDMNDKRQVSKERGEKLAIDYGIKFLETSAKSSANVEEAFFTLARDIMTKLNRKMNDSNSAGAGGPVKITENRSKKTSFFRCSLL
# UniProt Q8WWV3, sequence (Q8WWV3 whole entry, looked up): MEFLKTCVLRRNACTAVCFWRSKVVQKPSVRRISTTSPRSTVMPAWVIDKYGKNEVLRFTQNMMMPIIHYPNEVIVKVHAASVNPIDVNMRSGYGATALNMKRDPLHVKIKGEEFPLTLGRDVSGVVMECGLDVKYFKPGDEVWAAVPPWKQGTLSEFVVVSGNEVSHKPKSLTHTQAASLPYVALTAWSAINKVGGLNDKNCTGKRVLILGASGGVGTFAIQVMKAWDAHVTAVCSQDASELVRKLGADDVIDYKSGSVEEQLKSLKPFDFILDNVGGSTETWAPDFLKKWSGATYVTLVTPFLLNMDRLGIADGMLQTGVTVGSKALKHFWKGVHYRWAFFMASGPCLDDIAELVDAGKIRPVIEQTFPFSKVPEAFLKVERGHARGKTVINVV
Target,log2 fold change [1],log2 fold change [2],log2 fold change [3],log2 fold change [4],log2 fold change [5]
REEP6 (UniProt Q96HR9),0.038,-0.081,0.005,-0.107,-0.181
RDX (UniProt P35241),-0.029,-0.036,0.003,0.025,0.148
SCAF1 (UniProt Q9H7N4),0.112,-0.492 (active),0.002,-0.007,0.019
RCOR3 isoform 3 (UniProt Q9P2K3),-0.026,0.009,0.046,0.011,0.394 (active)
ROCK1 (UniProt Q13464),0.019,0.027,0.023,-0.016,-0.008
RBBP7 (UniProt Q16576),-0.029,0.013,0.009,-0.042,–
RPL8 (UniProt P62917),-0.012,-0.036,-0.031,0.066,0.032
RPL31 (UniProt P62899),0.016,0.013,-0.027,0.041,-0.022
RIOK1 (UniProt Q9BRS2),-0.026,-0.031,-0.003,-0.006,-0.015
RAB3IL1 (UniProt E9PK89),-0.109,0.057,0.014,-0.189,-0.006
RABEPK (UniProt Q7Z6M1),-0.032,0.054,0.026,0.017,-0.071
RNF170 (UniProt Q96K19),-0.097,-0.115,0.149,0.285,-0.026
RAB21 (UniProt Q9UL25),-0.086,0.036,0.019,0.055,0.127
RPS9 (UniProt P46781),0.003,0.038,-0.007,0.1,0.124
RASA3 (UniProt Q14644),-0.066,0.149,0.078,0.078,0.047
RFC4 (UniProt P35249),-0.026,-0.059,0.006,0.028,0.01
RAP1B (UniProt F5GZG1),-0.082,-0.124,0.023,-0.019,-0.282
RBM4 (UniProt Q9BWF3),0,0.016,0.022,0.03,-0.007
RAD50 isoform 2 (UniProt Q92878),-0.002,-0.031,0.004,0.008,0.009
SASS6 (UniProt Q6UVJ0),-0.01,0.028,0,0.021,0.037
QTRT2 isoform 4 (UniProt Q9H974),-0.004,0.014,-0.03,-0.019,-0.157
RPS6KA1 (UniProt Q15418),-0.073,-0.064,-0.045,0.015,-0.047
SDHA (UniProt P31040),0.114,-0.012,-0.012,0.005,-0.007
RNASEL (UniProt Q05823),0.047,-0.041,0.068,-0.004,0.046
SAR1B (UniProt Q9Y6B6),-0.006,-0.007,-0.01,-0.068,0.052
RLIM (UniProt Q9NVW2),0.049,0.135,–,–,–
RNF40 (UniProt O75150),0,-0.02,0.007,-0.003,0.041

Target,log2 fold change [1],log2 fold change [2],log2 fold change [3],log2 fold change [4],log2 fold change [5]
RPS6KB1 (UniProt P23443),0.029,-0.051,0.027,0.023,-0.018
RNF123 (UniProt Q5XPI4),-0.019,-0.024,0.019,0.005,0.047
SCO2 (UniProt O43819),0.026,0.002,0.037,0.011,-0.074
SAMHD1 (UniProt Q9Y3Z3),0.005,0.002,-0.018,0.051,-0.002
RHOA (UniProt P61586),0.177,0.06,0.038,0.02,0.07
SAP30 (UniProt O75446),0.029,-0.029,0.009,0.014,-0.026
RAB8B (UniProt Q92930),-0.067,0.013,-0.041,-0.012,0.146
RTN4IP1 (UniProt Q8WWV3),0.028,-0.005,0.027,-0.119,0.076
RECQL4 (UniProt O94761),0.002,-0.012,0.073,-0.011,0.154
SCCPDH (UniProt Q8NBX0),0.165,-0.144,0.038,-0.004,-0.164
RPL37A (UniProt P61513),-0.009,0,-0.031,0.191,0.166
RPS4X (UniProt P62701),0.02,0.029,-0.009,0.044,0.066
SELENOK (UniProt Q9Y6D0),0.061,-0.074,-0.05,-0.181,-0.311
RAPGEF4 (UniProt Q8WZA2),0,0.092,0.06,-0.274,-0.558
RNF113A (UniProt O15541),0.047,-0.022,-0.018,-0.065,-0.066
RPTOR (UniProt Q8N122),0.015,-0.024,0.035,-0.008,0.04
SAMD4A (UniProt Q9UPU9),0.114,0.086,-0.01,-0.079,-0.03
RBM23 isoform 2 (UniProt Q86U06),-0.118,-0.084,0.06,0.011,-0.002
SEC16A isoform 5 (UniProt O15027),-0.013,-0.005,0.067,0.036,0.011
RASA2 (UniProt Q15283),-0.07,0.045,0.058,0.025,0.037
RCAN1 (UniProt P53805),0.141,-0.074,-0.063,-0.026,0.026
SEC62 (UniProt Q99442),0.059,-0.017,0.015,0.043,-0.023
RBBP7 isoform 2 (UniProt Q16576),-0.012,-0.009,-0.03,-0.01,-0.033
RAI14 isoform 2 (UniProt Q9P0K7),0.002,-0.052,-0.02,-0.041,-0.033
RAD51C (UniProt O43502),-0.028,0.026,0.078,-0.029,-0.004
RALGAPB (UniProt Q86X10),0.029,0.023,0.085,-0.026,0.006

# Reference: the supplement of paper PMC10849652
